This passage reports activation, Potency and viability results from PubChem BioAssay (NCATS).

Assay [1] deals with Cellular tumor antigen p53 (Homo sapiens) (UniProt P04637). The assay can be described thus: Primary qHTS for small molecule compounds that upregulate eGFP-tagged delta133p53alpha (in N-terminal) cells. (AID 2060322).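 Also: series mostly up to about 56 µM; 0% = DMSO vehicle and 100% = reference activator; nearly all actives have a fitted effect of over 75% in size.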 Particulars: NCI-H358 eGFP-delta133p53alpha fluorescence, 24 h; activation: active compounds read high. The essentials: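 NCI-H358 cells pre-induced 24 h with 10 ng/ml doxycycline to express N-terminal eGFP-delta133p53alpha, then dosed 24 h at 37C without doxycycline; fixed, Hoechst-stained, GFP intensity by laser scanning cytometry, normalized to DMSO (0%) and 57.5 uM 5-azacytidine (100%).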
Chain of Cellular tumor antigen p53 (Homo sapiens) (P04637 whole entry, looked up): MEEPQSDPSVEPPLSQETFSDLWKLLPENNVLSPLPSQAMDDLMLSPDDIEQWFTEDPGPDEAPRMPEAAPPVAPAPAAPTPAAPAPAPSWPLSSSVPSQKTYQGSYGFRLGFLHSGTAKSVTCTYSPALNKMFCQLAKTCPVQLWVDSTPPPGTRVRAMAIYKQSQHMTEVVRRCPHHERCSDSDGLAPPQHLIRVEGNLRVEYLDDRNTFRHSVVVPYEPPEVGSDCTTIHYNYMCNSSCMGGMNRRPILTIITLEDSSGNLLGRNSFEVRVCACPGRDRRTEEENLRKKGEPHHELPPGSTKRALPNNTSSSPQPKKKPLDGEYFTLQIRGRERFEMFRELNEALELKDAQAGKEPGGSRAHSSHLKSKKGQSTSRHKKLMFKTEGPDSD
On the technique in general: qHTS replaces the single test concentration by a dilution series.

The target is the same in assay [2]. The assay can be described thus: Primary qHTS for small molecule compounds that upregulate eGFP-tagged delta133p53alpha (in C-terminal) cells. (AID 2060324).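 Also: 0% = DMSO wells and 100% = 57.5 µM 5-azacytidine.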 The essentials:
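NCI-H358 cells pre-induced 24 h with 100 ng/ml doxycycline to express delta133p53alpha-eGFP, then dosed in doxycycline-free medium for 24 h at 37C. Fixed, Hoechst-stained; GFP intensity by laser scanning cytometry, normalized to DMSO wells.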

In assay [3] the target is Aldehyde dehydrogenase, mitochondrial (Homo sapiens) (UniProt P05091). The assay can be described thus: qHTS for Inhibitors of the Aldehyde Dehydrogenase Family (ALDH2) Validation screens (AID 2061302; active = well fitted inhibition curve with a large enough effect; title and protocol of this record describe different tests;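 also: plate controls were DMSO vehicle for no effect and maximal DPI positive control response for full effect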).
Assay [4] has the same target. The assay can be described thus: qHTS for Inhibitors of the Aldehyde Dehydrogenase Family (ALDH2) Primary screen (AID 2061308).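 Also: plate controls were vehicle for no effect and reference inhibitor for full effect; nearly all actives have a fitted effect of over 55% in size.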
The target of assay [5] is Retinaldehyde dehydrogenase 3 (Homo sapiens) (UniProt P47895). The assay can be described thus: qHTS for Inhibitors of the Aldehyde Dehydrogenase Family (ALDH1A3) Validation screen (AID 2061312). Also: % is scaled to controls: 0 for no effect and ±100 for the full control effect; nearly all actives have a fitted effect of over 45% in size.
Assay [6] shares this target. The assay can be described thus: qHTS for Inhibitors of the Aldehyde Dehydrogenase Family (ALDH1A3) Primary screen (AID 2061315).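 Also: plate controls were DMSO vehicle for no effect and reference inhibitor for full effect.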
Assay [7] in a line: BET inhibitor-based combinations targeting novel dependencies in MECOM-rearranged (r) AML: SET-2 cell line (AID 2202231). Also: nearly all actives have a fitted effect of over 35% in size. Also: potency is read from the fitted curve at half-maximal effect.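 As to viability: plate controls were DMSO treated cells for no effect and wells without cells for full effect.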 Particulars: SET-2 AML cells viability, CellTiter-Glo luminescence, 48 h; viability: active compounds read low, concentration not given here. The method, boiled down:
(§1)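 Luminescent ATP readout (CellTiter-Glo) after 48 hr drug exposure gives viability. Curves span 11 concentrations and are normalized to DMSO and empty wells. Activity is reported as area under the curve and its Z-transform within each cell line.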
A general note: In ATP-based viability assays light output follows the ATP content of the culture.

The nature of assay [8]: BET inhibitor-based combinations targeting novel dependencies in MECOM-rearranged (r) AML: MV-4-11 cell line (AID 2202233). Also: nearly all actives have a fitted effect of over 45% in size. Also: potency is read from the fitted curve at half-maximal effect. The method, boiled down:
(§2)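 Luminescent ATP readout (CellTiter-Glo, 15 min at room temperature) after 48 hr drug exposure gave viability. Dose-response curves, normalized to DMSO and empty-well controls, were summarized as area under the curve and its mean-centred Z-score.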

Assay [9] can be described thus: BET inhibitor-based combinations targeting novel dependencies in MECOM-rearranged (r) AML: HNT-34 cell line (AID 2202234). Also: nearly all actives have a fitted effect of over 35% in size. Also: potency is read from the fitted curve at half-maximal effect. The essentials:
as §2

Assay [10] is described as follows: BET inhibitor-based combinations targeting novel dependencies in MECOM-rearranged (r) AML: AML-191 cell line (AID 2202236; also: nearly all actives have a fitted effect of over 35% in size; also: potency is read from the fitted curve at half-maximal effect). The essentials:
as §1

Assay [11] can be described thus: BET inhibitor-based combinations targeting novel dependencies in MECOM-rearranged (r) AML: AML-194 cell line (AID 2202237; also: nearly all actives have a fitted effect of over 40% in size; also: potency is read from the fitted curve at half-maximal effect). The method, boiled down: as §1
Assay [12] in a line: BET inhibitor-based combinations targeting novel dependencies in MECOM-rearranged (r) AML: OCI-AML3 cell line (AID 2202232). Also: nearly all actives have a fitted effect of over 35% in size. Also: potency is read from the fitted curve at half-maximal effect. Particulars: Potency: OCI-AML3 viability. The essentials:
as §1

Assay [13] is described as follows: BET inhibitor-based combinations targeting novel dependencies in MECOM-rearranged (r) AML: UCSD-AML1 cell line (AID 2202235). Also: nearly all actives have a fitted effect of over 40% in size. Also: potency is read from the fitted curve at half-maximal effect. The method, boiled down: as §2

“And” between values parts separate entries of the source, which are not always exact repeats. Equal entries are not always repeated. Records with an inconclusive call do not appear. Values without a mark were called inactive. The source made the active and inactive calls. Unless noted, calls follow the shape of the dose curve; as a rule, active = well fitted curve in the direction sought with a large enough effect; inconclusive = small, poorly fitted or top-dose-only effect, or another doubt; inactive = no such curve, though single readings can be large; an effect the other way counts as inactive or inconclusive.

One may read the viability as a read-out of living cells in per cent, often relative to untreated cells. In the case of `O=C(O)CCc1ccc(NCc2cccc(Oc3ccccc3)c2)cc1`, the activation in assay [1] was -48.8% and -14.3% and -8.5%. Further, the Potency entry in [2], in [3], in assay [4], in [5], in assay [6] and in assay [8] was “inactive” each time. Also, the Potency result in assay [9], in assay [10] and in [11] was “inactive” throughout. In addition, the viability in [7] is 117%.
Regarding `O=c1c2ccccc2nc2n1CCc1c-2[nH]c2ccccc12`, in assay [1], the activation is -0.328% and 11% and -19%. The Potency entry in [2], in [3], in assay [4], in assay [5] and in assay [6] was “inactive” throughout.
Turning to `NCCS`, the activation in [1] was -9.6% and 3.67%. For the same compound, the Potency result in [2], in assay [3] and in assay [5] was “inactive” each time.
In the case of `O=C1NC(=O)/C(=C/c2ccc3c(c2)OC(F)(F)O3)S1`, the activation in assay [1] was -0.772% and -0.477%. The Potency result in assay [2], in assay [3], in [4] and in assay [6] was “inactive” each time.
As for `COc1ccccc1N1CCN(CCN(C(=O)C2CCCCC2)c2ccccn2)CC1`, in assay [1], the activation is -36.9% and -0.333% and -10.7%. In addition, the Potency result in [2], in [3], in assay [4], in [5], in assay [6] and in assay [12] was “inactive” in each case. The Potency entry in assay [13], in assay [10] and in assay [11] was “inactive” each time.
For `Nc1cc(Cl)c(NC2=NCCN2)c(Cl)c1`, the activation in assay [1] is -1.06%. Moreover, the Potency entry in assay [2], in [3] and in assay [5] was “inactive” each time.
Turning to `Clc1ccc(Cn2c(CN3CCCC3)nc3ccccc32)cc1`, the activation in assay [1] is -13.4% and 2.33% and -45.4%. In addition, the Potency result in [2], in assay [3], in [4], in assay [5] and in assay [6] was “inactive” in each case. The Potency is 20.9 µM (active) in assay [7]; 20.9 µM (active) in assay [8]; 20.9 µM (active) in assay [13]; 18.6 µM (active) in assay [10]; 20.9 µM (active) in assay [11].
Consider `C[C@H](CS)C(=O)N1CCC[C@H]1C(=O)O`, for which the activation in assay [1] is 1.67% and -24.1%. The Potency result in [2], in assay [3] and in assay [5] was “inactive” in each case.
Take `O=C(Nc1ccc2[nH]ncc2c1)C1CCC1`: the activation in [1] was -2.43% and 6.33%. The Potency result in assay [2], in assay [3], in [4], in assay [5] and in [6] was “inactive” each time.
`NS(=O)(=O)c1ccc(-n2nc(C(F)(F)F)cc2-c2ccc(Cl)cc2)cc1`: in [1], the activation was -38.9% and -11.9%. Besides, the Potency entry in assay [2], in [3], in assay [4], in assay [5] and in [6] was “inactive” each time.
On to `CCCN1C[C@H](CSC)C[C@@H]2c3cccc4[nH]cc(c34)C[C@H]21`, for which the activation in assay [1] was 7.67% and 9.97%. For the same compound, the Potency result in assay [2], in assay [3], in assay [4] and in [6] was “inactive” in each case.
For `CCc1cncnc1N1CCN(Cc2nc3ccc(C(F)(F)F)cc3[nH]2)CC1`, in assay [1], the activation is -18% and -36.7% and 26.8%. The Potency result in assay [2], in assay [3], in [4], in assay [5], in assay [6] and in assay [13] was “inactive” throughout. The Potency in assay [7] was 14.8 µM (active); in [12], 11.8 µM (active); in assay [8], 18.6 µM (active); in [10], 13.2 µM (active).
As to `COc1ccc(Cl)cc1C(=O)NCCc1ccc(S(=O)(=O)NC(=O)NC2CCCCC2)cc1`, the activation in assay [1] is 3.95% and -3.34% and -19.4%. In addition, the Potency result in assay [2], in assay [3], in assay [4], in assay [5] and in assay [6] was “inactive” in each case.
Turning to `CC(N)C(=O)OC(C)(C)Cc1ccc(Cl)cc1` (stereo not drawn), in [1], the activation is 19.8% and -28.1%. The Potency result in assay [2], in [3] and in assay [5] was “inactive” throughout.
`c1cnc2cc3c(cc2n1)C1CNCC3C1`: in assay [1], the activation was -5.72% and -13.8%. Besides, the Potency result in assay [2], in [3], in assay [4], in [5], in [6] and in [12] was “inactive” in each case. For the same compound, the Potency result in [8], in assay [9], in assay [13] and in assay [11] was “inactive” each time. Besides, the viability in [7] is 106%.
Consider `O=[N+]([O-])c1ccc(-c2nc(-c3ccc(F)cc3)c(-c3ccncc3)[nH]2)cc1`, for which the activation in [1] is 47.4%. The Potency entry in assay [2], in assay [3], in [4], in assay [5], in assay [6] and in assay [12] was “inactive” throughout. Further, the Potency entry in assay [9], in [13], in assay [10] and in assay [11] was “inactive” each time. The viability in assay [7] was 106%. Also, the Potency in assay [8] was 16.6 µM (active).
In the case of `CC(C)(C(=O)O)c1ccc(C(O)CCCN2CCC(C(O)(c3ccccc3)c3ccccc3)CC2)cc1` (stereo not drawn), the activation in [1] was 1.67% and -7.64% and -17.3%. For the same compound, the Potency result in assay [2], in assay [3], in assay [4], in [5] and in assay [6] was “inactive” throughout.
On to `CN(C)CCC(c1ccccc1)c1ccccn1` (stereo not drawn), for which, in [1], the activation was -2.82% and -9.55% and -25.6%. The Potency result in assay [2], in assay [3], in [4], in assay [5] and in assay [6] was “inactive” each time.
Take `CC[C@]1(O)CC2CN(CCc3c([nH]c4ccccc34)[C@@](C(=O)OC)(c3cc4c(cc3OC)N(C)[C@H]3[C@@](O)(C(=O)OC)[C@H](OC(C)=O)[C@]5(CC)C=CCN6CC[C@]43[C@@H]65)C2)C1` (stereo partly drawn): the activation in assay [1] is 4.91%. Also, the Potency entry in assay [2], in assay [3], in assay [4], in [5] and in assay [6] was “inactive” in each case. For the same compound, the Potency in assay [7] was 0.742 µM (active); in assay [12] it was 0.296 µM (active); in [8] it was 0.263 µM (active); in assay [9] it was 0.209 µM (active); in assay [13] it was 0.263 µM (active); in assay [10] it was 0.296 µM (active). Moreover, in assay [11], the Potency was 0.296 µM (active).
